Hits are enriched below; roughly 2.1% of the tested compounds scored in any of these assays.
GALR2 agonist: agonists of human galanin receptor 2 (GALR2); activation, % (concentration not given with the values); O43603; 0.48% of 140,000 active; GALR2-expressing cells, agonist activation read-out; AID 803; in the data active means activation above about 5%, passing the limit was not always enough
Target sequence (O43603 whole entry, looked up): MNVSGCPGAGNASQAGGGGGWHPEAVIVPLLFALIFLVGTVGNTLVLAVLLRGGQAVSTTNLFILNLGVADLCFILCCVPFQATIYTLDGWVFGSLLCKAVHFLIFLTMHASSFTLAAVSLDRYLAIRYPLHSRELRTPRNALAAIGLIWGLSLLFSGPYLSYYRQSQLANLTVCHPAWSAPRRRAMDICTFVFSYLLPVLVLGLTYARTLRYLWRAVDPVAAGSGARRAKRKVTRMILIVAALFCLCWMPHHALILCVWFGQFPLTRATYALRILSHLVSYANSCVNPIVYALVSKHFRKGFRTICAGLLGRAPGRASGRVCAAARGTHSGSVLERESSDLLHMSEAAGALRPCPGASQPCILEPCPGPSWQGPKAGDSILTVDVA
S1P2 antag: S1P2 (human) receptor antagonism; inhibition, % at 5 µM; 0.21% of 97,000 active; cell-based S1P2 antagonist assay, inhibition at 5 uM; O95136; AID 736; in the data active means inhibition above about 45%;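 further: CRE beta-lactamase reporter cells expressing human S1P2 stimulated with S1P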
DAT uptake mod: human DAT dopamine uptake with cocaine, either direction; LLC-PK1 hDAT cells, [14C]-dopamine uptake with cocaine IC80; actives deviate in either direction; Q01959; B-score at 10 µM; 1.3% of 110,000 active;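 active means Z score or B-score, a plate-position-corrected score, falls beyond the plate's 99.7% confidence bounds, in either direction; inactive means both scores lie inside the 99.7% bounds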
S1P2 ag: activates the human S1P2 receptor; AID 729; 0.46% of 97,000 active; activation, % at 4.5 µM; O95136; S1P2-expressing cell line, agonist reporter read-out; in the data active means activation above about 16%
GALR2 antag: blocks the human galanin receptor 2 | O43603 | GALR2-expressing cells, antagonist mode | inhibition, % at 4 µM | 0.39% of 140,000 active | AID 828; in the data active means inhibition above about 27%;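 further: cells stimulated with galanin 1-16 at roughly its EC80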
Each line names hits and unclear results; the compound was inactive in the other large screens; ! = a repeat was not active.

Cn1cnnc1SCc1ccc(C(=O)O)cc1	none
CC(C)CCNc1nc(-c2ccco2)c2c(c1C#N)CCCC2	S1P2 ag 37
CN(C)S(=O)(=O)c1cccc(-c2nn(-c3ccccc3)cc2/C=C(\C#N)c2nc3ccccc3[nH]2)c1	GALR2 agonist 7.3 (no result: S1P2 antag, DAT uptake mod, S1P2 ag)
CCCn1nc(NC(=O)c2cccs2)c2cc3ccccc3nc21	none
COc1ccccc1-c1cc(C(F)(F)F)nc(S(=O)(=O)CCCC(=O)O)n1	none
O=C(NC1CCCC1)c1c[nH]c2ccc(F)cc2c1=O	DAT uptake mod 4.49
Cc1ccc(Cl)cc1N1CCN(C(=O)CCC(=O)O)CC1	DAT uptake mod -3 (no result: S1P2 antag, S1P2 ag)
Cc1cc(C)n2cc(CSc3nnnn3-c3ccc(Cl)cc3)nc2n1	S1P2 ag 106.4
Cc1cc(SCC(=O)c2cccs2)n2nc(C)c(-c3ccccc3)c2n1	none (no result: S1P2 antag, DAT uptake mod, S1P2 ag)
COc1ccc(-c2ccccc2)cc1NCc1ccc(OC)c(OC)c1	none (no result: S1P2 antag, DAT uptake mod, S1P2 ag)
COc1cc2nc(SCc3ccc(Cl)cc3Cl)n(Cc3cccs3)c(=N)c2cc1OC	none
CC(C)(C)NS(=O)(=O)c1ccc(CCC(=O)NCc2cccnc2)cc1	none
O=C(C1=C[C@@H](c2ccccc2)C[C@@H](OCc2ccc(CO)cc2)O1)N1CCN(Cc2ccc3c(c2)OCO3)CC1	none (no result: GALR2 agonist, S1P2 antag, S1P2 ag, GALR2 antag)
CCN(CC)CCOC(=O)C1c2ccccc2Oc2ccccc21	none
COc1ccc(-c2c3c(=O)n(C)c(=O)n(C)c3cn2Cc2ccccn2)cc1	none
O=C(NCCN1CCN(Cc2ccccc2)CC1)C1CC(=O)N(C2CCCC2)C1 (configuration not stated)	none
COc1ccc(CCN2C(=O)C(O)=C(C(=O)c3ccco3)C2c2cccs2)cc1OC (configuration not stated)	DAT uptake mod -3.33
O=C(C1=C[C@@H](c2csc3ccccc23)C[C@@H](OCCCCO)O1)N1CCN(Cc2ccc3c(c2)OCO3)CC1	none (no result: GALR2 agonist, S1P2 antag, S1P2 ag, GALR2 antag)
CCCCCC(=O)Nc1cccc(C2=NOC3(C2)C[C@H](C(N)=O)N(C(=O)c2ccccc2C(=O)c2ccccc2)C3)c1 (some centres not stated)	DAT uptake mod 3.7 (no result: GALR2 agonist, S1P2 antag, S1P2 ag, GALR2 antag)
CC(=O)Nc1ccc(-c2nc3c(C)cccc3[nH]2)cc1	DAT uptake mod -8.11
O=C(O)/C=C/c1ccc(Cn2ccnc2)cc1	none (no result: GALR2 agonist, S1P2 antag, S1P2 ag, GALR2 antag)
C=CCN1C(c2ccc(OCC)cc2)=CS/C1=C(\C#N)c1nnc2n1CCCCC2	DAT uptake mod 3.79! (no result: S1P2 antag, S1P2 ag)
O=C(CCNS(=O)(=O)c1ccc(Br)s1)Nc1ccc(Cl)cc1	none
CCN(Cc1cc2cc(OC)ccc2[nH]c1=O)C(=O)c1ccncc1	none
Cc1ccc(S(=O)(=O)N(c2nc(N(C)C)nc(N(C)C)n2)n2cnnc2)cc1	none (no result: S1P2 antag, S1P2 ag)
C=CC1CN(C(=O)OCC(Cl)(Cl)Cl)C2CC3c4ccc(OC)cc4NC3C3CC1C2CO3 (configuration not stated)	none (no result: GALR2 agonist, S1P2 antag, S1P2 ag, GALR2 antag)
Cc1ccccc1OCc1nnc(SCC(=O)Nc2ccc(N3CCOCC3)c(Cl)c2)n1C	none
Cc1cc2nc(C)n(CCCNC(=O)Nc3ccc(F)cc3)c2cc1C	none
Cc1cccc(Oc2sc(C(=O)c3ccccc3)c(N)c2C#N)c1	none
CC(=O)n1cc([C@@H]2C=C(C(=O)NCc3ccccc3)O[C@H](OCc3ccc(CO)cc3)C2)c2ccccc21	DAT uptake mod 2.16 (no result: GALR2 agonist, S1P2 antag, S1P2 ag, GALR2 antag)
CCOCCCn1c(=N)c(C(=O)NCc2ccc3c(c2)OCO3)cc2c(=O)n3ccccc3nc21	none (no result: DAT uptake mod)
Oc1cc(-c2ccccc2)c2ccccc2c1	none (no result: S1P2 antag, DAT uptake mod, S1P2 ag)
N#Cc1c(N)n(C2CCCCC2)c2nc3ccccc3nc12	GALR2 agonist 17.2, S1P2 ag 22.0
CCCN(CC1CC1)c1nc(N)c(C#N)c(CC#N)c1C#N	S1P2 ag 16.5
CCOc1cc(/C=C(/C#N)C(=O)Nc2ccc(O)cc2)cc(Br)c1O	DAT uptake mod -3.4
COc1cc(C2C(C(C)=O)=C(O)C(=O)N2CCc2ccc(OC)c(OC)c2)ccc1O (configuration not stated)	none
COCCn1c(=NC(=O)c2ccc3c(c2)OCO3)c(C#N)cc2c(=O)n3cccc(C)c3nc21	DAT uptake mod -2.2
CCN1CCN(Cc2cc(=O)oc3cc(C)cc(C)c23)CC1	none
CCn1c2ccccc2c2nc3ccccc3nc21	S1P2 ag 19
O=C(c1ccc(F)cc1)C(CN1CCOCC1)c1ccccc1 (configuration not stated)	GALR2 antag 31.7
Cc1nc(N2CCN(C)CC2)[nH]c(=O)c1Cc1cccc2ccccc12	DAT uptake mod 2.48
COc1cc2nc(SCc3ccc(C(F)(F)F)cc3)n(Cc3cccs3)c(=N)c2cc1OC	S1P2 ag 16.2
Cc1ccc(OCC(=O)N(Cc2ccccc2)C(C)C)c([N+](=O)[O-])n1	none (no result: S1P2 antag, DAT uptake mod, S1P2 ag)
O=C(CSc1nnc(Cc2ccccc2)o1)N1CCCc2ccccc21	DAT uptake mod 2.6 (no result: S1P2 antag, S1P2 ag)
CCNC(=S)N/N=C/c1ccc(OCC(=O)Nc2ccc(C)cc2)cc1	DAT uptake mod -2.9
CC1=NOC(=O)/C1=C\c1ccc(-c2cc(Cl)ccc2Cl)o1	none
COc1ccc(CNC(=O)c2c(N)n(CCCN3CCOCC3)c3nc4ccccc4nc23)cc1	GALR2 agonist 32, S1P2 ag 39
Cc1cc(N2CCN(c3nc4ccccc4s3)CC2)n2ncnc2n1	S1P2 antag 50.6
O=C(NCc1cccnc1)NC1(C(F)(F)F)Oc2ccccc2O1	DAT uptake mod -5.8
CC(=O)c1ccc(NC2OC(CO)C(O)C(O)C2O)cc1 (configuration not stated)	none
CCOc1cc(C2C(C(=O)c3ccc(C)o3)=C(O)C(=O)N2CCc2ccccc2)ccc1O (configuration not stated)	DAT uptake mod -4.62
O=C(CSc1nnc2n(C3CCCC3)c(=O)c3ccccc3n12)N1CCCCCC1	none
CC(C)(C)c1ccc(Cn2nnc3c(=O)[nH]c(C4CCN(C(=O)Cc5cccs5)CC4)nc32)cc1	DAT uptake mod 3.3
COc1cc(OC)c(-c2nnc(-c3ccc(OC)c(OC)c3OC)o2)cc1OC	S1P2 ag 16.2
CCCOC(=O)c1[nH]c2c(c1C)C(=O)CC(c1ccc(OC)c(OC)c1)C2 (configuration not stated)	GALR2 agonist 5.2 (no result: S1P2 antag, DAT uptake mod, S1P2 ag)
Cc1cccc(S(=O)(=O)c2c(N)n(/N=C/c3cccnc3)c3nc4ccccc4nc23)c1	DAT uptake mod 3.21
CCCCCOc1ccc(C(=O)NCC(=O)NCC(=O)OCC)cc1	none
CCCn1c(C(=O)OC)cc2c1ccn2-c1ccc(F)cc1	GALR2 agonist 5.6
Cc1ccc(OCC(=O)N/N=C\c2ccncc2)c(C)c1	none (no result: S1P2 antag, DAT uptake mod, S1P2 ag)
COc1cc(-c2nnc3sc(C4CCCCC4)nn23)cc(OC)c1OC	S1P2 ag 19.8
CC(C)NC(=O)CSc1nnc(-c2ccc(S(=O)(=O)N3CCCC3)cc2)n1CC1CCCO1 (configuration not stated)	none
CSCCC1(C(=O)O)NC(c2ccccc2O)C2C(=O)N(C(C)C)C(=O)C21 (configuration not stated)	DAT uptake mod -2.6
Cc1cc(C)nc(SCc2nnc(SCC(=O)N3CCCc4ccccc43)o2)n1	DAT uptake mod 3.26
CCCCOC(=O)C1=C(C)Nc2ncnn2C1c1cccc(OC)c1OC (configuration not stated)	DAT uptake mod -2.9
O=C(CNc1ccc2ccccc2c1)N/N=C/c1cc2ccccc2nc1Cl	none (no result: S1P2 antag, DAT uptake mod, S1P2 ag)
CCCC(=O)Nc1nn(CCC)c2nc3ccccc3cc12	DAT uptake mod 2.1
Cc1cccc(C)c1NC(=O)COc1cccc(/C=N/NC(=O)C(=O)NCc2ccccc2)c1	none
O=S(=O)(Cc1ccc(Cl)cc1)NCC1CCCO1 (configuration not stated)	S1P2 ag 62.6
COc1ccc(-c2c3c(=O)n(C)c(=O)n(C)c3cn2Cc2cccnc2)cc1	DAT uptake mod -8.66
COc1ccccc1NC(=O)N(Cc1ccccc1)C1=NCC(C)S1 (configuration not stated)	DAT uptake mod -3.7
CCc1cccc(C)c1NC(=O)CCCC(=O)O	none

Assay outcomes deposited in PubChem by several laboratories.
